29 molecules from PubChem BioAssay (NCATS) can be followed below.

Molecules are shown by their SMILES. Records with an inconclusive call do not appear. Unmarked numbers belong to inactive results. Calls of active or inactive are those of the source. Calls come from the whole dose curve; as a rule, active = well fitted cell-killing curve with a large enough effect; inconclusive = small, poorly fitted or top-dose-only effect, or effect the other way; inactive = flat fitted curve, though single readings scatter. Where a SMILES comes first, the peptide text is derived from it. [ ]: non-standard residue; d: D form. pGlu = O=C1CC[C@@H](C(=O)O)N1
% is set by controls: 0 for no effect and ±100 for the full control effect; potency is the fitted concentration of half-maximal effect.

For the assay, the system named is CAOV3. Briefly: Primary qHTS to identify gynecologic anti-cancer compounds using libraries of approved drugs and bioactive compounds (AID 1345084). Note: nearly all actives have a fitted effect of over 55% in size. Conditions: Gynecologic cancer cell panel viability, ATPlite luminescence, 48 h; series mostly up to 57.5 µM; activity change, negative = cytotoxicity: at the top concentration. The gist of the method:
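In this quantitative HTS, cell killing is estimated from loss of ATP-dependent luciferase light. Cells see five compound concentrations over a 48 h exposure.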
As for `Cc1cnc(NS(=O)(=O)c2ccc(N)cc2)nc1`, the “activity change, negative = cytotoxicity” value is 3.63%.

Turning to `CC1c2ccccc2CN1NC(=O)c1ccc(Cl)c(S(N)(=O)=O)c1` (centres undefined), the “activity change, negative = cytotoxicity” value is 8.32%.

Consider `CCC[C@H](N[C@@H](C)C(=O)N1[C@H](C(=O)O)C[C@@H]2CCCC[C@@H]21)C(=O)OCC`, for which the “activity change, negative = cytotoxicity” value was -26.4%.

For `N#CSCC(=O)O`, the “activity change, negative = cytotoxicity” value was -3.09%.

`CC(C)(C)C1CCC(CC2=C(O)c3ccccc3C(=O)C2=O)CC1` (centres undefined): the “activity change, negative = cytotoxicity” value was 14.3%.

In the case of `CCOC(=O)N1CCC(Nc2ccc(Cl)cc2N)CC1`, the “activity change, negative = cytotoxicity” value is -26.5%.

Consider `O=C(NO)c1ccccc1`, for which the “activity change, negative = cytotoxicity” value was -4.59% [at 116 µM].

As for `Cc1cccc(N(C)C(=S)Oc2ccc3c(c2)CCC3)c1`, the “activity change, negative = cytotoxicity” value was 1.62%.

`CC(C)(c1ccc(O)cc1)c1ccc(O)cc1`: the “activity change, negative = cytotoxicity” value was 16.9% [at 116 µM].

In the case of `CC(=O)[C@H]1CC[C@H]2[C@@H]3C=CC4=CC(=O)CC[C@@]4(C)[C@@H]3CC[C@]12C`, the “activity change, negative = cytotoxicity” value is -0.161%.

For the molecule `O=C(OCCN1CCOCC1)c1cccnc1Nc1cccc(C(F)(F)F)c1`, the “activity change, negative = cytotoxicity” value was -20.4%.

In the case of `COC(=O)c1cc(Cl)ccc1NS(=O)(=O)C(F)(F)F`, the Potency was 25.1 µM (active).

As to `CC1CC(=O)NN=C1c1ccc(NCC(C)(C)NCC(O)COc2cc(Cl)ccc2C#N)cc1` (centres undefined), the “activity change, negative = cytotoxicity” value was 13.8%.

Take `c1ccc(C(O[C@H]2CCCN(CCc3ccc4c(c3)OCO4)C2)c2ccccc2)cc1`: the “activity change, negative = cytotoxicity” value is -0.156%.

For the molecule `O=C(CS(=O)Cc1ccco1)NC/C=C\COc1cc(CN2CCCCC2)ccn1` (centres undefined), the “activity change, negative = cytotoxicity” value is 2.05%.

Consider `CCCC(=O)O[C@]1(C(=O)CC)CC[C@H]2[C@@H]3CCC4=CC(=O)CC[C@]4(C)[C@H]3[C@@H](O)C[C@@]21C`, for which the “activity change, negative = cytotoxicity” value was -20%.

Regarding `O=C(CCCl)NCCc1ccccc1`, the “activity change, negative = cytotoxicity” value is 14.6%.

Take `C[N+]1(C)CCC(OC(=O)C(O)(c2ccccc2)C2CCCC2)C1` (centres undefined): the “activity change, negative = cytotoxicity” value was 1.7%.

As to `CCNC(=O)[C@@H]1CCCN1C(=O)[C@H](CCCN=C(N)N)NC(=O)[C@H](CC(C)C)NC(=O)CNC(=O)[C@H](Cc1ccc(O)cc1)NC(=O)[C@H](CO)NC(=O)[C@H](Cc1c[nH]c2ccccc12)NC(=O)[C@H](Cc1cnc[nH]1)NC(=O)[C@@H]1CCC(=O)N1` ([pGlu]HWSYGLRP-NHEt), the “activity change, negative = cytotoxicity” value is 2.49%.

Regarding `CC(C)Cc1ccc(C(C)C(=O)OCc2ccccn2)cc1` (centres undefined), the “activity change, negative = cytotoxicity” value was -1.05%.

Regarding `CCCCCCOC(=O)NC(=N)c1ccc(NCc2nc3cc(C(=O)N(CCC(=O)OCC)c4ccccn4)ccc3n2C)cc1`, the “activity change, negative = cytotoxicity” value was -7.73%.

`Oc1cccc2[nH]ccc12`: the “activity change, negative = cytotoxicity” value was 10.8%.

For the molecule `CN1CCC(N(Cc2cccs2)c2ccccc2)CC1`, the “activity change, negative = cytotoxicity” value was 1.32%.

Turning to `CC[N+](CC)(CC)CCOC(=O)C(C1CCCC1)C1CCCC1`, the “activity change, negative = cytotoxicity” value is -24%.

Consider `C/C(=N/NC(=O)c1ccncc1)C(=O)O`, for which the “activity change, negative = cytotoxicity” value was 11.5%.

Regarding `C[N+]1(CC2COC(c3ccccc3)(c3ccccc3)O2)CCCCC1` (centres undefined), the “activity change, negative = cytotoxicity” value was -32.5% [at 25.3 µM].

In the case of `CCOC(=O)c1cc(=O)c2c(OCC(COc3cccc4oc(C(=O)OCC)cc(=O)c34)OC(=O)[C@@H](N)CCCCN)cccc2o1`, the “activity change, negative = cytotoxicity” value is 19.8%.

As for `C=CCOc1cc(Cl)ccc1C(=O)NCCN(CC)CC`, the “activity change, negative = cytotoxicity” value is 11.5%.

Turning to `CCOc1ncc(F)c(=O)[nH]1`, the “activity change, negative = cytotoxicity” value is 6.43%.
